# Bioassay records (PubChem)
# Nrf2 block – Nrf2 qHTS screen for inhibitors | A549 ARE-Fluc reporter, luciferase luminescence, 18-24 h | 360,000 tested, 2.1% active | Potency, µM (series often up to 46 µM), hits mostly inhibitors; also: nearly all actives have a fitted effect of over 60% in size
#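 Cells were seeded and rested 2 h, then exposed to compounds for 18-24 h. CellTiter-Fluor was read first as a viability measure. BugLite was added 15 min before the final luminescent read of ARE-luciferase activity in A549 cells.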
# Nrf2 ARE act – qHTS of Nrf2 Activators | 410,000 tested, 0.31% active | Potency, µM (titrated, usually from 46.1 µM), usual class: activators | AREc32 ARE-luciferase reporter (MCF7-derived line), luminescence, 24 h; also: nearly all actives have a fitted effect of over 65% in size
#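 Reporter line AREc32 (ARE-Fluc), seeded overnight in OPTI-MEM with 5% FBS; compound pin-transferred, 24 hr at 37 deg C, 5% CO2; luminescent read-out.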
# Giardia killer – Small Molecules that selectively kill Giardia lamblia: qHTS; Giardia lamblia trophozoite viability; 340,000 tested, 0.15% active; activity change, % at 7.66 µM, hits read low; in the data active = activity change below about -80%; inconclusive = between about -30% and that limit;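 also: parasites exposed to compound for two days anaerobically before the ATP read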
#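 ATP-content bioluminescence gauges trophozoite survival. Cells (100/well) receive compound and incubate anaerobically for 48 hrs at 37 deg C; detection reagent follows for 15-30 min at room temperature.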
# mIDH1 inhibitor – qHTS for Inhibitors of mutant isocitrate dehydrogenase 1 (IDH1): qHTS; Isocitrate dehydrogenase [NADP] cytoplasmic (Homo sapiens), O75874; IDH1-R132H enzyme, NADPH consumption, diaphorase/resazurin fluorescence; Potency, µM (series often up to 76.6 µM), actives largely listed as inhibitors; 390,000 tested, 0.093% active; AID 602179, 2012; also: nearly all actives have a fitted effect of over 65% in size
# Target sequence (O75874 whole entry R132H, stated change not applied): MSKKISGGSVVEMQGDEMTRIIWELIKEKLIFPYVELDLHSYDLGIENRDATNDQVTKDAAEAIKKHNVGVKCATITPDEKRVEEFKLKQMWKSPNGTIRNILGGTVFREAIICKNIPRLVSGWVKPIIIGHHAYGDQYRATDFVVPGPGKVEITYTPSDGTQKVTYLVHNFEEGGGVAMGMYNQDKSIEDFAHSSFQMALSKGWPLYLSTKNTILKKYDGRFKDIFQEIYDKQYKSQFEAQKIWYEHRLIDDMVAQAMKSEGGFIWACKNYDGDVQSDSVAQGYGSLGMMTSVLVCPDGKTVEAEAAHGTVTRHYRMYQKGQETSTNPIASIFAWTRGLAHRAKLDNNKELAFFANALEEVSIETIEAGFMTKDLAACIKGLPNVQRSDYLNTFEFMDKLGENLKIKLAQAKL
#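 IDH1-R132H (0.5 ug/mL) preincubated 30 min with compound, then NADPH (0.016 mM) and alpha-KG (2 mM) added; 80 min at RT, pH 7.5. Remaining NADPH coupled via diaphorase/resazurin to fluorescence (540/590 nm); concentration-response curves normalized to no-enzyme control.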
# Anesthetic bind – qHTS Assay for Identification of Novel General Anesthetics | Ferritin light chain (Equus caballus), P02791 | apoferritin/1-aminoanthracene competitive binding, fluorescence | Potency, µM (top dose mostly 77.5 µM), usual class: inhibitors | 350,000 tested, 0.074% active; also: nearly all actives have a fitted effect of over 20% in size
# Target sequence (P02791 2-175 limits assumed): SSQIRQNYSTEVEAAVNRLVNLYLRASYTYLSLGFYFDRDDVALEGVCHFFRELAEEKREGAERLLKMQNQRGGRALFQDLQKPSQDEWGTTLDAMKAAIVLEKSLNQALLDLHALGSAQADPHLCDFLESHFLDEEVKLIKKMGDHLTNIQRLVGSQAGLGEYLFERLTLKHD
#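 Apoferritin-based anesthetic binding model; compound displacement of fluorescent 1-AMA measured as endpoint fluorescence after 10 minutes at room temperature, scaled to free-ligand and complex controls.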
# A549 tox – Nrf2 qHTS screen for inhibitors: counterscreen for cytotoxicity. A549 ARE-Fluc cells, CellTiter-Fluor viability, 18-24 h. Potency, µM (top dose mostly 46 µM), actives largely listed as inhibitors. 390,000 tested, 0.16% active
#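 A549 ARE-Fluc cells in 5% FBS OPTI-MEM, 5000 cells/well, rested 2 h then exposed to compounds in concentration-response for 18-24 h at 37 °C. Viability by CellTiter-Fluor fluorescence (Ex 405/Em 525) after 30 min; luciferase luminescence (BugLite, 15 min, RT) read afterwards.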
# Numbers stand for hits; n = inactive; u = inconclusive; x = no result given; ! = not active in a repeat; [ ] = remark or other dose. Shown are actives, neighbours in structure and some others; about 2.3% of the full set was active somewhere. Unless noted, calls follow the shape of the dose curve; as a rule, active = well fitted curve in the direction sought with a large enough effect; inconclusive = small, poorly fitted or top-dose-only effect, or another doubt; inactive = no such curve, though single readings can be large; an effect the other way counts as inactive or inconclusive.
SMILES,Nrf2 block,Nrf2 ARE act,Giardia killer,mIDH1 inhibitor,Anesthetic bind,A549 tox
Cc1cc(Nc2cccc(C(F)(F)F)c2)nc2ccc(NC(=O)Cc3ccc(Cl)cc3)cc12,16µM,n,x,n,n,u
CCCCn1c(CCl)nc2cc(S(=O)(=O)N3CCOCC3)ccc21,n,n,n,n,x,n
CN(C)c1cc[n+](CC(=O)Nc2ccc(OC(F)F)cc2)cc1,23µM,n,n,n,n,n
Cc1cc(C)c(C(=O)/C=C/c2ccc(C(C)C)cc2)c(=O)[nH]1,18µM,n,n,n,u,n
CCc1ccc(-c2cc(C)no2)cc1S(=O)(=O)N1CCN(c2ccccn2)CC1,u,n,n,n,n,n
O=C(CSc1ncnc2ccccc12)c1ccco1,n,2.8µM,n,n,n,n
CCCCCN(C(=O)CCC(=O)OCc1ccc(C(C)(C)C)cc1)c1c(N)n(CCCC)c(=O)[nH]c1=O,13µM,n,n,n,n,n
O=C1N[C@@H](Cc2c[nH]c3ccccc23)COC(=O)[C@H](Cc2ccc(F)cc2)C/C=C\C[C@H]1CC(=O)N(CCO)Cc1ccccc1,26µM,n,n,n,x,u
Cc1cc(C)cc(NC(=O)C(Cc2ccccc2)N2Cc3ccccc3C2=O)c1 (configuration not stated),n,n,x,n,n,n
C[C@@]12CCC(=O)C=C1CC[C@@H]1[C@@H]2[C@H](O)C[C@]2(C)[C@@H]1CC[C@]2(O)C(=O)CO,x,x,x,x,n,x
CN1C(=O)Cc2cc([S+](=O)([O-])N3CCN([S+](=O)([O-])c4c(F)cccc4F)CC3)ccc21,n,x,x,x,x,n
CCC(=O)NC(c1ccco1)c1cc(Cl)c2cccnc2c1O (configuration not stated),9.2µM!,n,n,n,n,u
COc1ncnc2c1ncn2CCCN(CCCc1ccccc1)CCCn1cnc2c(OC)ncnc21,x,n,x,n,x,x
CNS(=O)(=O)c1cccc(C(=O)OCC(=O)c2ccc3c(c2)OCCO3)c1,21µM,n,u,n,x,n
O=C(Nc1ccc([N+](=O)[O-])cc1Cl)c1cc(Br)ccc1O,u,x,u,x,x,n
Cc1ccc(Oc2nnc(-c3cccs3)c3ccccc23)cc1C,18µM,n,n,n,n,n
CC(=O)c1c(C)oc2ccc(NS(=O)(=O)c3ccc(C(C)C)cc3)cc12,13µM,n,x,n,n,n
Cc1cc(Nc2ccc(F)cc2)n2c(nc3ccccc32)c1C#N,n,n,x,n,n,n
Cc1cccc(NC(=O)CSc2ccc(-c3ccccn3)nn2)c1,u,n,x,n,u,n
CN(C)CC1CCn2c(c(C3=C(c4cn(C)c5ccccc45)C(=O)NC3=O)c3ccccc32)C1 (configuration not stated),x,x,x,x,n,x
CC(C)(C)OC(=O)NCCCCCNC(=O)c1[nH]cnc1C(=O)NC1CCN(C(=O)OC(C)(C)C)CC1,21µM,n,n,n,x,n
CCn1c(SCC(=O)c2cccs2)nnc1-c1cccs1,u,22µM,n,n,n,n
CNc1ccc(Br)cc(C(=O)/C=C/c2cc(OC)ccc2OC)c1=O,u,14µM,n,n,n,u
CN(Cc1ccccc1)c1ncnc2sccc12,16.4µM,n,n,n,n,n
CCOC(=O)c1cnc(-n2nc(C)cc2C)nc1NNc1nc(-c2ccccc2)cc(-c2ccccc2)n1,8.2µM,n,n,n,n,u
SMILES,Nrf2 block,Nrf2 ARE act,Giardia killer,mIDH1 inhibitor,Anesthetic bind,A549 tox
O=C(COC(=O)C12CC3CC(CC(C3)C1)C2)NCC1CCCO1 (configuration not stated),n,x,n,x,x,n
C[C@]12CC[C@@H]3c4ccc(OC(=O)c5ccccc5)cc4CC[C@H]3[C@@H]1CC[C@@H]2O,u,n,n,n,n,n
O=C(CSCc1cccc(Br)c1)N=Nc1c(O)[nH]c2ccccc12,n,n,n,n,u,n
COc1ccc(N2CC(C(=O)Nc3ccccc3-c3nc(-c4ccc(C)cc4)no3)CC2=O)cc1 (configuration not stated),n,n,x,n,n,n
COc1ccc(-c2noc(CCCC(=O)NC3CCCCC3)n2)cc1,21µM,n,n,n,n,n
COC(=O)c1ccc(NC(=O)c2cc(S(=O)(=O)N3CCc4ccccc43)cn2C)cc1,u,n,x,n,n,n
COC(=O)[C@@]1(Cc2ccc(OC)cc2)[C@H]2c3cc(C(=O)N4CCCC4)n(CCF)c3C[C@H]2CN1C(=O)c1ccccc1,x,x,x,x,n,x
O=C1c2ccccc2C(=O)c2cc(S(=O)(=O)Nc3cccc4cccnc34)ccc21,5.2µM,x,x,x,u,n
Cc1nc2scc(-c3ccccc3)c2c(=O)n1N,n,n,n,n,n,n
COc1cc2c(OC(C)=O)c3c(c(-c4ccc5c(c4)OCO5)c2cc1OC)C(=O)OC3,u,n,n,n,n,u
COc1ccc(-n2c(=S)[nH]c3cc(C(=O)NC4CCCCC4)ccc3c2=O)c(OC)c1,15µM,n,n,n,n,n
CCc1ccccc1NC(=O)Nc1ccc2snnc2c1,n,n,x,n,n,n
N#Cc1nc(-c2ccco2)oc1N1CCN(c2ccccc2)CC1,u,n,n,n,n,n
Cn1cc(S(=O)(=O)N2CCc3ccccc32)cc1C(=O)Nc1ccc(Cl)cc1,8.2µM,n,n,n,n,n
Oc1ccc(-c2cnc3ccccc3n2)cc1,u,n,n,n,x,n
CCc1c(CN2CCN(c3ccc(F)cc3)CC2)csc1C,n,n,x,n,n,n
Cc1cc(Nc2cccc([N+](=O)[O-])c2)n2c(nc3ccccc32)c1C#N,10.3µM,n,n,n,n,u
Cc1ccc(S(=O)(=O)N2CCCC(C)C2)cc1 (configuration not stated),n,n,n,n,n,n
COc1cc(N)c(Cc2nccc3cc(OC)c(OC)cc23)cc1OC,n,n[9.22 µM],n,n,n,n
Cc1ccc(-n2nc(C)c3c(C)cc(=O)n(CC(=O)Nc4cccc(C)c4C)c32)cc1,u,n,x,n,n,n
Cc1cccc(OCC(=O)Nc2ccc3c(c2)nc(CCN2CCC(C)CC2)n3C)c1,n,n,n,n,n,u
COC(=O)c1ccc(-c2ccc(C3C4C=CCC(C)C4C(=O)N3Cc3ccccc3)c(F)c2)cc1 (configuration not stated),10µM,x,n,x,n,n
